Activity calls are given as the source filed them. Rule for the calls: active = hit-call score of the fitted dose curve at least 0.9, where 1 is the maximum; inactive = score below 0.9.

By AC50 is commonly meant the midpoint of the concentration-response curve, whichever way the signal moves.

Read-out in this test: Cytochrome P450 7A1 (Homo sapiens) (UniProt P22680)
Put plainly: LTEA_HepaRG_CYP7A1: Life Technologies and Expression Analysis (LTEA) Assay for Cytochrome P450 7A1 (CYP7A1) using HepaRG (AID 2283496). Particulars: mRNA level, 48 h; actives raise or lower the signal. How it is done:
LTEA_HepaRG is a cell based, multiplexed-readout assay that uses HepaRG, a human liver cell line, with measurements taken at 48 hours after chemical dosing on a 96-well plate.LTEA_HepaRG_CYP7A1 is one of 102 assay component(s) measured in the LTEA HepaRG cell culture assay. It is a marker of NR mediated metabolism.Data from the assay component LTEA_HepaRG_CYP7A1 was analyzed into 1 endpoint. This assay endpoint, LTEA_HepaRG_CYP7A1, was analyzed with bidirectional fitting relative to DMSO as the negative control and baseline of activity. Using a type of inducible reporter, measures of mRNA induction for gain or loss-of-signal activity can be used to understand regulation of transcription factor activity. To generalize the intended target to other relatable targets, this assay endpoint is annotated to the cyp intended target family, where the subfamily is xenobiotic metabolism.
A total of 1060 chemcials from the ToxCast library were tested in eight-point concentration-response experiments. Cell culture and cytotoxicity assays were conducted at Thermo Fisher Scientific's Custom Services facility (Madison, WI). A single lot of human HepaRG cells (Thermo Fisher Scientific, Frederick, MD) was used for the cell culture experiments. 96-well format collagen type I coated plates of human HepaRG cells were prepared using established methods. Briefly, cryopreserved HepaRG cells were thawed, plated at a density of approximately 100,000 cells/well in HepaRG Thaw, Plate, and General Purpose media (HPRG770, Thermo Fisher Scientific), and incubated for 48 hours. 0.5% DMSO was selected as vehicle control to balance the requisite need of DMSO in HepaRG cultures to maintain differentiation (for example, baseline metabolism, proportions of hepatocytes vs. cholangiocytes), while enabling further hepatic receptor pathway activation (for example, PXR and CAR) in response to chemical exposure. 48 hours after plating, the culture medium was replaced with HepaRG Serum-Free Incudtion Media. Cells were exposed to each test chemical in duplicate and maintained in CO2 incubators for another 48 hours. Chemical plates were thawed to room temperature and 200x concentrations of treatment groups were prepared. 8-point conentration-reponse curves were made with the highest exposure at 100 uM, followed by half-log dilutions, all in 0.5% DMSO. Each test plate contained variouse controls, induction positive controls (1mM phenobarbital), cytotoxicity positive controls ([…] aflatoxin B1), vehicle controls (0.5% DMSO), and total lysis controls (0.5% DMSO). Cell morphology images were taken using an Essen IncuCyte FLR automated microscope, with six 96-well plates imaged in about 24 minutes. Images were captured and exported and JPEG files. Spent culture media was transfered to black-well plates for the LDH assay, and remaining media was sorted at -80 C for later use. Cells were treated with RLT buffer and frozen until shipped for gene expression analysis. Total RNA was isolated from the cell suspension in 75 uL of Buffer RLT (Qiagen, Germantown, MD 20874) by Quintiles/Expression Analysis (Durham, NC) using a custom isolation procedure. Total RNA from each plate well was transferred to a preamplification plate. Fluidigm's 96.96 Dynamic ArrayTM (Fluidigm, Amsterdam, the Netherlands) technology was used for gene expression analyses by quantitative reverse transcription polymerase chain reaction (qRT-PCR, performed by Quintiles/Expression Analysis, Durham, NC)89. Standard TaqManTM Assays (Applied Biosystems/ThermoFisher Scientific, Foster City, CA) were used to assess the expression of 93 genes selected based on their selectivity and sensitivity to important hepatic receptors known to be modulated by environmental chemicals; importance in human hepatocyte functionality; and hepatotoxicity. […]
For `CCOP(=O)(NC(C)C)Oc1ccc(SC)c(C)c1` (stereo not given), the AC50 is 3.62 µM (active). Take `CNC(=O)Oc1cccc2c1OC(C)(C)O2`: the compound was classed as inactive. As for `N#CSCSC#N`, the AC50 was 50 µM (active). With `CN(C)[C@@H]1C(=O)C(C(N)=O)=C(O)[C@@]2(O)C(=O)C3=C(O)c4c(O)cccc4[C@@](C)(O)[C@H]3[C@H](O)[C@@H]12`, the result was inactive.

With `CCc1cccc(C)c1N(C(=O)CCl)C(C)COC` (stereo not given), the result was inactive. Take `CCOP(=S)(OCC)Oc1ccc([N+](=O)[O-])cc1`: the AC50 was 1.78 µM (active). With `CCCOc1nn(C(=O)NS(=O)(=O)c2ccccc2C(=O)OC)c(=O)n1C`, the call was inactive. Still for that read-out and setting: under `COP(=O)(NC(C)=O)SC` (stereo not given) stands “inactive”; under `CC1(C(=O)Nc2ccc(O)c(Cl)c2Cl)CCCCC1`, “inactive”; under `CCC(=O)Nc1ccc(Cl)c(Cl)c1`, “inactive”. For the compound `COc1cccc(C(=O)NN(C(=O)c2cc(C)cc(C)c2)C(C)(C)C)c1C`, the AC50 is 2.88 µM (active). On the same count and under the same terms, under `CCCCSP(=O)(SCCCC)SCCCC` stands 50 µM (active). In the case of `CCOP(=O)(OCC)Oc1cc(C)nc(C(C)C)n1`, the compound was classed as inactive. On the same count and under the same terms, next, `CON=C(C(=O)OC)c1ccccc1CON=C(C)c1cccc(C(F)(F)F)c1`: “inactive”.

With `CNc1cnn(-c2cccc(C(F)(F)F)c2)c(=O)c1Cl`, the AC50 is 21.4 µM (active). In the case of `CN(C)NC(=O)CCC(=O)O`, the result was inactive. The same measure, in the same setting: next, `CCOP(=S)(OCC)Oc1cc(C)nc(C(C)C)n1`: “inactive”. The same measure, in the same setting: next, `C#CCC1=C(C)C(OC(=O)C2C(C=C(C)C)C2(C)C)CC1=O` (stereo not given): “inactive”. Consider `CSC1=N[C@@](C)(c2ccccc2)C(=O)N1Nc1ccccc1`, for which the concentration at half-maximal activity (AC50) was 38 µM (active).

As to `C=C(C)[C@H]1Cc2c(ccc3c2O[C@@H]2COc4cc(OC)c(OC)cc4[C@@H]2C3=O)O1`, the AC50 was 3.69 µM (active).

Take `CC(C)=CC1C(C(=O)OCN2C(=O)C3=C(CCCC3)C2=O)C1(C)C` (stereo not given): the compound was called inactive. As to `CCOP(=O)(SC(C)CC)N1CCSC1=O` (stereo not given), the AC50 is 32.3 µM (active). As to `CCNc1nc(Cl)nc(NC(C)(C)C#N)n1`, the result was inactive. For `C[Si](Cn1cncn1)(c1ccc(F)cc1)c1ccc(F)cc1`, the AC50 is 39.6 µM (active). As to `C#CC(C)(C)NC(=O)c1cc(Cl)cc(Cl)c1`, the result was inactive.

Take `S=C1NCCN1`: the compound was called inactive.

Take `CCC(=NOC/C=C/Cl)C1=C(O)CC(C2CCOCC2)CC1=O` (stereo not given): the compound was called inactive. In the case of `FC(F)C(F)(F)OCC(Cn1cncn1)c1ccc(Cl)cc1Cl` (stereo not given), the AC50 is 44.6 µM (active).

Turning to `CCCCOC(=O)c1ccccc1C(=O)O`, the call was inactive. Regarding `CC(C)[C@H](C(=O)O[C@H](C#N)c1cccc(Oc2ccccc2)c1)c1ccc(Cl)cc1`, the compound was called inactive. On the same count and under the same terms, next, `COP(=O)(OC)SCn1c(=O)oc2cc(Cl)cnc21`: “inactive”.

In the case of `Nc1c(Cl)cc([N+](=O)[O-])cc1Cl`, the concentration at half-maximal activity (AC50) is 50 µM (active). Regarding `Nc1nc(N)nc(NC2CC2)n1`, the compound was classed as inactive. The same measure, in the same setting: next, `CNC(=O)ON=C(C)SC`: “inactive”; `Cc1cc(C2CC2)nc(Nc2ccccc2)n1`: “inactive”. The same measure, in the same setting: next, `C[N+]1(C)CCCCC1`: “inactive”. As to `CC(Oc1cccc(Cl)c1)C(=O)O` (stereo not given), the result was inactive. On the same count and under the same terms, under `CC(C)N(C(=O)SCC(Cl)=C(Cl)Cl)C(C)C` stands “inactive”. On the same count and under the same terms, under `CCc1cccc(CC)c1N(COC)C(=O)CCl` stands “inactive”; under `CN(C)C(=O)Nc1cccc(C(F)(F)F)c1`, “inactive”.

The values above are taken from PubChem BioAssay (EPA / NIEHS).
